Screening results from PubChem BioAssay.
Shown are actives, neighbours in structure and some others; about 3.3% of the full set was active somewhere.
LmPK inh – blocks Leishmania mexicana pyruvate kinase activity. Potency, µM (series often up to 57.5 µM), without a hit: at the highest dose activity change, negative = inhibition, hits mostly inhibitors. Q27686. hit rate 0.37% among 290,000. purified LmPK, Kinase-Glo ATP luminescence, 1 h; further: on the % scale 0 is the no-effect control and ±100 the full control effect
Target sequence (Q27686 whole entry, looked up): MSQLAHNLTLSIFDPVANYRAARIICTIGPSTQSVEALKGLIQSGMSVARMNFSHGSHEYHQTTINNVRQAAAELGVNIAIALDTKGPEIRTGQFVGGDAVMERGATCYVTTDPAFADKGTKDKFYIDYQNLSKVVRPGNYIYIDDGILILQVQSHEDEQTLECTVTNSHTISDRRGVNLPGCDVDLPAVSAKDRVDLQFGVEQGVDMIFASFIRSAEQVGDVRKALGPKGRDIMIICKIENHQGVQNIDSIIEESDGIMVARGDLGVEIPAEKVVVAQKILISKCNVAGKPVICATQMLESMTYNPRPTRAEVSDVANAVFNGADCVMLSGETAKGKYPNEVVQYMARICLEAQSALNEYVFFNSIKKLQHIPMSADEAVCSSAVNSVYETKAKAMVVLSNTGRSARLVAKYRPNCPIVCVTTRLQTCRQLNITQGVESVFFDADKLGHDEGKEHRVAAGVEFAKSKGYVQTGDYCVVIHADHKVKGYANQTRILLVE
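Kinase-Glo luminescence read after 1 h RT reaction of 0.1 nM LmPK with 0.5 mM PEP and 0.1 mM ADP. Activity scaled between uninhibited and enzyme-free controls.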
NS1 inh – inhibitors of influenza NS1 protein function. Potency, µM (series often up to 46.1 µM), for inactives: top-dose activity, positive = more growth. hit rate 0.4% among 270,000; calls by dose curve; further: actives are rising curves; nearly all actives have a fitted effect of over 50% in size
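Compounds were scored for reversing the slow growth caused by influenza A NS1 in S. cerevisiae, measured by optical density at 600 nm. Assay medium contained 2% galactose at pH 6.0; NS1-free yeast of the same strain were the positive control.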
RE007 growth inh – less growth of the S. pombe RE007 Vpr strain; S. pombe RE007 Vpr strain, BacTiter-Glo ATP luminescence, 24 h; Potency, µM (highest dose often 92.2 µM), for the others: top-dose activity change, negative = less growth, hits mostly inhibitors; hit rate 0.21% among 360,000; active means well fitted falling curve with a large enough effect; inconclusive means small, poorly fitted or top-dose-only effect; inactive means no such curve, though single readings can be large or run the other way; further: on the % scale 0 is the no-effect control and ±100 the full control effect; nearly all actives have a fitted effect of over 50% in size
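Fission yeast strain RE007, carrying one chromosomally integrated HIV-1 vpr copy, was seeded at OD 0.01 in PMG+AL medium with 23 nL pinned compound. After 24 h at 30 °C and 99% humidity, viability was read by BacTiter-Glo luminescence.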
SARS PLpro yeast – SARS-CoV PLP inhibition in yeast; S. cerevisiae expressing SARS-CoV PLpro, growth rescue; Potency, µM (highest dose often 32.9 µM), for inactives: at the top dose activity, positive = growth rescue, most hits filed as activators; hit rate 0.19% among 330,000; AID 485353; calls by dose curve; further: 0% is about no effect; nearly all actives have a fitted effect of over 55% in size
TbPYK inhibitor – inhibitors of Trypanosoma brucei pyruvate kinase | TbPYK enzyme, Kinase-Glo Plus ATP luminescence, 45 min | Q57TT1 | Potency, µM (titrated, usually from 76.8 µM), for inactives: top-dose activity, negative = inhibition, usual class: inhibitors | hit rate 0.12% among 410,000; further: on the % scale 0 is the no-effect control and ±100 the full control effect; nearly all actives have a fitted effect of over 50% in size
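T. brucei PYK with substrate was exposed to pin-transferred compounds across a concentration series, then started with 130 uM ADP (final). After 45 min at room temperature, Kinase-Glo Plus luminescence was read, normalized and curve-fitted.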
Sm TGR inh – S. mansoni TGR enzyme inhibition | Q962Y6 | AID 485364 | purified TGR, DTNB reduction, TNB absorbance 405 nm | Potency, µM (titrated, usually from 114 µM), for inactives: at the top dose activity change, negative = inhibition, most hits filed as inhibitors | hit rate 3% among 360,000; further: on the % scale 0 is the no-effect control and ±100 the full control effect; nearly all actives have a fitted effect of over 60% in size
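First, TGR (20 nM dispensed) and NADPH were mixed with compound. Second, a 15 min room-temperature incubation followed. Third, further NADPH and then DTNB were added to start the reaction. Finally, TNB absorbance was monitored kinetically.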
Starred values were filed as active, the others as inactive; ? = inconclusive; nt = not tested or not shown; ! = repeats disagree; [ ] = remark or other dose. Unless noted, the call rests on the fitted dose curve; in most records, active means well fitted curve in the direction sought with a large enough effect; inconclusive means small, poorly fitted or top-dose-only effect, or another doubt; inactive means no such curve, though single readings can be large; an effect the other way counts as inactive or inconclusive. Potency means the concentration at half of the fitted maximal effect.

SMILES	LmPK inh	NS1 inh	RE007 growth inh	SARS PLpro yeast	TbPYK inhibitor	Sm TGR inh
COc1ccc(-n2c(C)cc(C(=O)CCl)c2C)cc1	-6.8%	3.2%	-48.4%	-8.2%	-2.5%	3.98µM*
CN(C)c1ccc(CN(C(=O)C2COc3ccccc3O2)C2CCS(=O)(=O)C2)cc1 (stereo not drawn)	5.0%	18.9%	9.3%	4.1%	5.0%	20µM*
COC(=O)CCCC1=CC2=C(c3ccccc3)C(=O)C(C)(OC(=O)C3CCCC3)C(=O)C2=CN1CCc1c[nH]c2ccccc12 (stereo not drawn)	-3.6%[11.5 µM]	?	-11.1%	5.2%	-7.5%	8.91µM*
O=C(NCc1ccco1)c1cnc2sccn2c1=O	-1.5%	8.4%	5.3%	-1.5%	2.1%	?
COc1cc(NCCC(=O)c2cccs2)c(OC)cc1Cl	-4.8%	nt	-28.1%	-5.0%	?	1.26µM*
Fc1ccccc1-c1n[nH]c(=S)n1/N=C/c1c[nH]c2ccccc12	10µM*	6.5%	0.9%	2.0%	?	0.1%
CC(=O)n1cc([C@@H]2C=C(C(=O)N3CCN(Cc4ccccc4)CC3)O[C@H](OCc3ccc(CO)cc3)C2)c2ccccc21	3.4%	-2.0%	-11.1%	0.2%	2.3%	25.1µM*
Cc1ccc(C(=O)C(NC(=O)c2ccco2)Nc2sc3c(c2C(N)=O)CCCC3)cc1 (stereo not drawn)	-3.3%	6.7%	nt	0.9%	nt	28.2µM*
Cc1nc([N+](=O)[O-])c(Sc2nc3ccccc3n2C)n1Cc1ccccc1	-2.4%	2.1%	-5.7%	-11.2%	-13.8%	8.91µM*
Nc1sccc1C(=O)c1ccccc1	2.0%	-23.6%	-16.3%	-6.6%	-2.2%	20µM*
O=C(O)CC12CC3CC(C1)CC(n1ncc(NCC4CCCO4)c(Cl)c1=O)(C3)C2 (stereo not drawn)	-2.4%	1.4%	-17.5%	-1.0%	-4.8%	39.8µM*
CCOC(=O)c1ccc(NC(=O)c2cc(=O)c3ccc(C)c(C)c3o2)cc1	nt	nt	nt	nt	-0.7%	3.4%
COC(=O)c1[nH]nc(C(=O)OC(C)(C)C)c1-c1ccccc1	-1.6%	-3.0%	1.8%	3.0%	-1.6%	22.4µM*
CCCCN(C)C(=O)CS(=O)(=O)Cc1nc(-c2cccc(OC)c2)oc1C	1.4%	-6.2%	17.7%	7.6%	-7.3%	22.4µM*
CN1CCc2c(sc3c2c(=O)n(-c2ccccc2)c2nnc(SCc4ccccc4)n32)C1	-9.5%	6.3%	4.1%	0.7%	31.6µM*	?
Cc1ccc(Cn2c(SCC(=O)NCc3ccccc3Cl)nc3ccsc3c2=O)cc1	nt	nt	nt	nt	4.3%	-0.5%
Cc1ccc(C(c2sc3nc(-c4ccco4)nn3c2O)N2CCCCC2)cc1 (stereo not drawn)	nt	nt	nt	nt	-3.4%	5.5%
COc1ccccc1CNS(=O)(=O)c1ccc(F)c(C(=O)Nc2cc(Cl)ccc2OC)c1	nt	nt	nt	nt	4.4%	1.7%
CCOc1ccc2c(c1)nc(SCC(=O)c1ccc(Br)s1)n2C	-3.5%	22.1%	-3.8%	26.4%	-27.3%	35.5µM*
CC(=O)NCc1cc(Cl)c2cccnc2c1O	nt	nt	nt	-1.8%	nt	-21.0%
C=CCOC(=O)c1[nH]c2c(c1C)C(=O)CC(c1ccco1)C2 (stereo not drawn)	0.2%	-12.1%	0.2%	-9.7%	-17.0%	44.7µM*
Cc1ccsc1/C=N/Nc1nc2ccccc2[nH]1	14.1µM*	-21.8%	-7.9%	1.3%	-22.1%	-11.3%
Cc1ccccc1Cn1c(=O)n(-c2ccc(Cl)cc2)c(=O)c2c3c(sc21)CCCC3	nt	nt	nt	nt	-6.1%	1.6%
Cc1ccc2sc(N(CCCN(C)C)C(=O)CCS(=O)(=O)c3ccccc3)nc2c1C	-4.7%	-32.1%	-11.1%	-5.2%	-24.6%	7.08µM*
C#CCOCCOCCOCCNc1nc(N2CCN(C(=O)[C@H](CCC(=O)O)n3cc(C(N)CC(C)C)nn3)CC2)nc(N2CCN(C(=O)[C@H](CCC(=O)O)n3cc(C(N)[C@H](C)CC)nn3)CC2)n1 (stereo partly drawn)	-0.2%	-6.3%	7.3%	0.4%	0.0%	31.6µM*
SMILES	LmPK inh	NS1 inh	RE007 growth inh	SARS PLpro yeast	TbPYK inhibitor	Sm TGR inh
Cc1ccc(-n2nc3c(N4CCC(C(=O)N5CCCCC5)CC4)nnc(C)c3c2C)cc1	nt	nt	nt	nt	0.7%	-7.3%
CC(=O)c1cc(NC(=O)c2ccc([N+](=O)[O-])cc2)c(=O)oc1C	-2.5%	-0.9%	14.1%	-1.9%	-3.1%	22.4µM*
COc1ccccc1NC(=O)CSc1nccc(-c2ccco2)n1	nt	nt	1.4%	0.3%	-12.8%	25.1µM*
CCOc1ccccc1NC(=O)/C=C/C(N)=O	-7.6%	-40.0%	-7.0%	-32.5%	-15.9%	3.98µM*
Cc1cc(NC(=O)C2CCN(S(=O)(=O)c3cccc4nsnc34)CC2)ccc1Br	nt	nt	nt	nt	-0.9%	1.2%
COc1cccc(N2C(=O)CC(Nc3ccc(N4CCOCC4)cc3)C2=O)c1 (stereo not drawn)	-7.2%	8.6%	-18.9%	-3.1%	-19.4%	?
N#C/C(=C\c1ccc(N2CCOCC2)o1)c1nc2ccccc2[nH]1	-16.7%	-7.8%	1.6%	-7.5%	-16.4%	?
CSC1=NC(C)(C)C=C(/C=C/c2c(Cl)cccc2Cl)N1	1.6%	nt	-10.6%	-2.1%	-6.5%	15.8µM*
O=C(OCN1C(=O)c2ccccc2C1=O)C1CCCCC1	6.1%	-10.1%	-8.7%	-2.1%	-0.1%	-16.1%
CC(C)CCCC(C)C1CC(=O)C2=C3CCC4CC(O)CCC4(C)C3CCC21C (stereo not drawn)	nt	nt	nt	nt	-9.4%	nt
CC(=O)OC1=CC2=CC[C@H]3[C@H]4CCC(=O)[C@@]4(C)CC(=O)[C@]3(S)[C@]2(C)CC1	nt	-0.1%	nt	nt	nt	nt
O=C(Nc1ccc2[nH]c3c(c2c1)CCCC3)c1ccco1	0.3%	-35.6%	?	0.8%	-0.7%	44.7µM*
CCc1ccccc1-n1c(-c2ccncc2)n[nH]c1=S	12.6µM*	3.9%	18.3%	10.0%	25.1µM*	-7.3%
Cc1ccc(C2/C(=C(/O)c3cnn(-c4ccccc4)c3C)C(=O)C(=O)N2CCCN2CCOCC2)o1 (stereo not drawn)	1.1%	9.7%	nt	-1.0%	nt	10µM*
Cc1ccc(NC(=O)[C@@H](c2ccccc2)N2Cc3ccccc3C2=O)cc1F	nt	nt	nt	nt	-1.7%	1.6%
COc1ccc(C[C@H]2CN3C(=NC[C@@H]3Cc3ccccc3)N2CCNC(=O)c2ccc(C)c(Br)c2)cc1	5.8%	5.4%	4.4%	0.6%	-4.9%	11.2µM*
